{
  "source": "PubChem BioAssay AID589",
  "about": "(National Center for Advancing Translational Sciences (NCATS), 2007)",
  "note": "The campaign covered roughly 59,000 compounds. About 6,200 (11%) were called active. Inconclusive results (about 9%) are left out. Cut-off read from the data, not from the text of the source: active = max dye-equivalent concentration above about 10 nM; inconclusive = mostly about 1.1 nM to 9.6 nM; inactive = weaker than that. The sample as a whole holds a higher share of actives than the screen did.",
  "data": [
    {"assay": "qHTS Assay for Spectroscopic Profiling in 4-MU Spectral Region", "settings": "compound autofluorescence, 340/450 nm, 4-MU equivalents; hits give high values", "in_short": "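Intrinsic fluorescence at 340/450 nm (ex/em) was read after 15 min at room temperature in pH 8.0, 100 mM Tris. Each compound concentration expressed as 4-MU-equivalent concentration from a six-point 4-MU standard series on each plate.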", "values": [
      {"smiles": "COc1ccc(CNC(=O)c2c(C)cc(=O)oc2C)cc1OC", "max dye-equivalent concentration": "inactive"},
      {"smiles": "COc1ccc(Cn2c(=O)sc3ccccc32)cc1OC", "max dye-equivalent concentration": "inactive"},
      {"smiles": "Cc1cccc2cc(C#N)c(N3CCCC3)nc12", "max dye-equivalent concentration": "42 nM (active)"},
      {"smiles": "COc1ccc(-c2nc(SCC(=O)N3CCOCC3)n[nH]2)cc1", "max dye-equivalent concentration": "inactive"},
      {"smiles": "COc1ccc(N2C(=O)CC(N3CCC(C(N)=O)CC3)C2=O)cc1", "note": "(centres undefined)", "max dye-equivalent concentration": "inactive"},
      {"smiles": "O=C(NCc1cn2ccsc2n1)Nc1cccc(Cl)c1", "max dye-equivalent concentration": "inactive"},
      {"smiles": "COCCN(C(=O)CCC(=O)Nc1ccccn1)C(C(=O)NCCC(C)C)c1ccc(OC)cc1", "note": "(centres undefined)", "max dye-equivalent concentration": "inactive"},
      {"smiles": "Cc1cc(=O)n2nc(N3CCCC(C(=O)N4CCN(C)CC4)C3)sc2n1", "note": "(centres undefined)", "max dye-equivalent concentration": "inactive"},
      {"smiles": "O=C(CSc1nnc(-c2ccco2)n1CC1CCCO1)c1ccccc1", "note": "(centres undefined)", "max dye-equivalent concentration": "inactive"},
      {"smiles": "COc1cc(-c2noc(C3CCCN(S(=O)(=O)c4cccc(Cl)c4)C3)n2)cc(OC)c1OC", "note": "(centres undefined)", "max dye-equivalent concentration": "inactive"},
      {"smiles": "COc1ccccc1C(=O)n1nc(-c2ccccc2)nc1N", "max dye-equivalent concentration": "inactive"},
      {"smiles": "O=C1CSC(=O)N1CCOCCN1C(=O)CSC1=O", "max dye-equivalent concentration": "inactive"},
      {"smiles": "CCc1c(C)sc(NC(=O)c2ccc(Br)o2)c1C(=O)OC", "max dye-equivalent concentration": "96 nM (active)"},
      {"smiles": "COc1ccc(N2CCN(C(c3cc4ccc(C)cc4[nH]c3=O)c3nnnn3C3CCCC3)CC2)cc1", "note": "(centres undefined)", "max dye-equivalent concentration": "inactive"},
      {"smiles": "CCN(CC)c1ccc(C(=O)OCC(=O)c2ccco2)cc1", "max dye-equivalent concentration": "inactive"},
      {"smiles": "CCOC(=O)c1cnc(SCC(=O)NCc2ccco2)nc1N", "max dye-equivalent concentration": "inactive"},
      {"smiles": "CCC(=O)Nc1cccc(NC(=O)CSc2nnc(-c3ccc(NS(C)(=O)=O)cc3)n2C)c1", "max dye-equivalent concentration": "inactive"},
      {"smiles": "Cc1ccc(-n2nc3cc(Cl)c(NC(=O)c4ccco4)cc3n2)cc1", "max dye-equivalent concentration": "54 nM (active)"},
      {"smiles": "CCn1c(NCCc2ccc(OC)c(OC)c2)nc2c1c(=O)n(C)c(=O)n2C", "max dye-equivalent concentration": "inactive"},
      {"smiles": "CCOC(=O)N1CCN(CC(=O)n2c(C)c(C)c3ccccc32)CC1", "max dye-equivalent concentration": "inactive"},
      {"smiles": "COc1ccc(S(=O)(=O)Nc2ccc3c(c2)OCO3)cc1Cl", "max dye-equivalent concentration": "inactive"},
      {"smiles": "CCC(c1nnnn1C1CCCC1)N(Cc1cccs1)Cc1cc2cccc(C)c2[nH]c1=O", "note": "(centres undefined)", "max dye-equivalent concentration": "inactive"},
      {"smiles": "CCCC(=O)Nc1ccc(C(=O)NCCCn2ccnc2)cc1", "max dye-equivalent concentration": "inactive"},
      {"smiles": "CN(CCc1ccccn1)S(=O)(=O)c1ccc2c3c(cccc13)C(=O)N2", "max dye-equivalent concentration": "790 nM (active)"},
      {"smiles": "Cc1noc(C)c1-c1cc(NCc2cccnc2)ncn1", "max dye-equivalent concentration": "inactive"},
      {"smiles": "COC(=O)COc1ccc(S(=O)(=O)Nc2ccc(NC(C)=O)cc2)cc1", "max dye-equivalent concentration": "inactive"},
      {"smiles": "O=C(O)C1CCN(S(=O)(=O)N2CCOCC2)CC1", "max dye-equivalent concentration": "inactive"},
      {"smiles": "COc1cccc(Cn2c(=O)c(CCc3ccccc3)nc3cnc(N(C)C)nc32)c1", "max dye-equivalent concentration": "22 nM (active)"},
      {"smiles": "COc1ccc(Cl)cc1S(=O)(=O)N1CCN(CC(=O)C(C)(C)C)CC1", "max dye-equivalent concentration": "inactive"},
      {"smiles": "Nc1ccc2[nH]cc(CCC(=O)O)c2c1", "max dye-equivalent concentration": "inactive"},
      {"smiles": "Cc1nc(Nc2ccc3c(c2)OCCO3)c2nnn(Cc3ccccc3Cl)c2n1", "max dye-equivalent concentration": "640 nM (active)"},
      {"smiles": "CC(C)NC(=O)N1CC[C@@]2(CCCN(C(=O)c3cccc(F)c3)C2)C1", "max dye-equivalent concentration": "inactive"},
      {"smiles": "CC(C)(C)c1nc(NCC2CCCO2)c2nnn(Cc3ccccc3)c2n1", "note": "(centres undefined)", "max dye-equivalent concentration": "inactive"},
      {"smiles": "Cc1nn(-c2ccccc2)c2c1C(=O)NC(=O)C(C)(C)C2", "max dye-equivalent concentration": "inactive"},
      {"smiles": "Cc1noc(C)c1CSc1nnc2ccc3ccccc3n12", "max dye-equivalent concentration": "inactive"},
      {"smiles": "COc1ccccc1-c1nc(NCc2cccs2)c2ccccc2n1", "max dye-equivalent concentration": "inactive"},
      {"smiles": "O=C(Cc1c(F)cccc1Cl)N1CCN(C(=O)c2ccco2)CC1", "max dye-equivalent concentration": "inactive"},
      {"smiles": "O=C(CNS(=O)(=O)c1ccc(Br)s1)NCc1ccc2c(c1)OCO2", "max dye-equivalent concentration": "inactive"},
      {"smiles": "O=C(C1CCCO1)N1CCC(c2nc3ccccc3[nH]2)CC1", "note": "(centres undefined)", "max dye-equivalent concentration": "inactive"},
      {"smiles": "CC(C)Cn1c(N)c(C(=O)NCc2cccs2)c2nc3ccccc3nc21", "max dye-equivalent concentration": "280 nM (active)"},
      {"smiles": "Cc1ccc(NC(=O)CS(=O)CC(=O)N(c2ccccc2)C(C)C(=O)NC2CCCC2)cc1", "note": "(centres undefined)", "max dye-equivalent concentration": "inactive"},
      {"smiles": "C[C@H](NC(=O)OC(C)(C)C)c1nnc(SCC(=O)Nc2ccc(Br)cc2)o1", "max dye-equivalent concentration": "inactive"},
      {"smiles": "CCc1ccc2oc(-c3ccc(N)cc3)nc2c1", "max dye-equivalent concentration": "120 nM (active)"},
      {"smiles": "CC(C)c1nnc(NC(=O)C2CCCN2S(=O)(=O)c2ccc(Cl)cc2)s1", "note": "(centres undefined)", "max dye-equivalent concentration": "inactive"},
      {"smiles": "O=C(O)[C@@H]1[C@@H](C(=O)O)[C@]23C[C@@]2(C(=O)O)[C@]2(C(=O)O)CCC3=C3CCCC312", "max dye-equivalent concentration": "inactive"},
      {"smiles": "O=C(O)C1CC(=O)N(Cc2cccnc2)C1", "note": "(centres undefined)", "max dye-equivalent concentration": "inactive"},
      {"smiles": "CCC(=O)Nc1ccccc1N1CCN(S(C)(=O)=O)CC1", "max dye-equivalent concentration": "inactive"},
      {"smiles": "CCCN1C2=C(C(=O)CCC2)C(c2ccc(O)c(Br)c2)C2=C1CCCC2=O", "max dye-equivalent concentration": "78 nM (active)"},
      {"smiles": "CCNC(=O)CN(c1ccc(C)cc1)S(=O)(=O)c1ccc(SC)cc1", "max dye-equivalent concentration": "inactive"},
      {"smiles": "CC(C)(C)n1nnc(CCc2nnn(C(C)(C)C)n2)n1", "max dye-equivalent concentration": "inactive"},
      {"smiles": "O=C(Nc1cccc(-c2nnc(-c3ccccc3)o2)c1)C1CCCO1", "note": "(centres undefined)", "max dye-equivalent concentration": "inactive"},
      {"smiles": "CC(=O)c1cc2c(cc1N)OCO2", "max dye-equivalent concentration": "inactive"},
      {"smiles": "COc1ccc(Cl)cc1S(=O)(=O)Nc1cccc(C(=O)O)c1", "max dye-equivalent concentration": "inactive"},
      {"smiles": "CSCC[C@H](NC(=O)NCc1cccs1)C(=O)O", "max dye-equivalent concentration": "inactive"}
    ]}
  ]
}
